What all share (assay): DAPPL (digital affinity profiling via proximity ligation, sequencing); 10 mM Tris-HCl pH 7.5, 50 mM NaCl, 1 mM DTT, 4% glycerol, room temperature, 30 min; GST-TFs on glutathione beads, 16-mer random dsDNA library, 0.1% formaldehyde crosslink after washing; high values mean tight binding
What all share (details): protein: recombinant; tags: N-terminal GST; dsDNA, one strand shown

One assay concerns the target T1, ELK1 (Homo sapiens, UniProt P19419 1-428).
T1 sequence: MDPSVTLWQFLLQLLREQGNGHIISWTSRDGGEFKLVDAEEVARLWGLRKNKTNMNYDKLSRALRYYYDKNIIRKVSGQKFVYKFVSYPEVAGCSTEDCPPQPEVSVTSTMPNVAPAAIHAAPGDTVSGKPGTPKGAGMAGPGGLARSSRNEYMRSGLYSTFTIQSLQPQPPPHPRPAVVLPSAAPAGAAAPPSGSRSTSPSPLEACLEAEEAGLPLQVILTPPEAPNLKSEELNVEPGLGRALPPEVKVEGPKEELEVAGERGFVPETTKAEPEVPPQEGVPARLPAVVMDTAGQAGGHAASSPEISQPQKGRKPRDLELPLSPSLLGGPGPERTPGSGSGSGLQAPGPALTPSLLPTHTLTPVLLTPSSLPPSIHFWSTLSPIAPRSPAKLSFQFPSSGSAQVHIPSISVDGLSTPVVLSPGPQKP
In outline: (§1)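 Binding signal is each hexamer's read frequency for a factor divided by its frequency in the tag-only sample. The factors were GST-fused human transcription factors from yeast, captured on glutathione beads, DNA-barcoded and pooled with that sample. Pools were incubated with 200 nmole of a random double-stranded 16-mer DNA library in Tris/NaCl/DTT/glycerol buffer at room temperature for 30 min, then washed, crosslinked with 0.1% formaldehyde, proximity-ligated with BsaI/T4 ligase (1 h, 37 °C), PCR-amplified and sequenced on an Illumina NextSeq500.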

A further assay concerns the target T2, GABPA (Homo sapiens, UniProt Q06546 1-454).
T2 sequence: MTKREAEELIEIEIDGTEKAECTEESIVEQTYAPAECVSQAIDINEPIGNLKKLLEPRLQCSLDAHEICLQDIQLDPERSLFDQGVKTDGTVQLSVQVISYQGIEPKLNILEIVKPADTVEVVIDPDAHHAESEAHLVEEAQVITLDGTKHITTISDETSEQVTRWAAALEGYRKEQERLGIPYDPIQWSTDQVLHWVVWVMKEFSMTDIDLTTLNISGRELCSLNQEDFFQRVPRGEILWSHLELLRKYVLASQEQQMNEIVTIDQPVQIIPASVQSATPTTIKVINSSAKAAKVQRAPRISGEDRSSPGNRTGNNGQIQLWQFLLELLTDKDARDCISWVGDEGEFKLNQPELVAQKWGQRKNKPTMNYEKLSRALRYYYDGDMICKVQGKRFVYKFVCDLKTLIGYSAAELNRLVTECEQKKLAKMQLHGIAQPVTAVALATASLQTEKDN
In outline: as §1

The target in the next assay is T3, ERG (Homo sapiens, UniProt P11308 1-479).
T3 sequence: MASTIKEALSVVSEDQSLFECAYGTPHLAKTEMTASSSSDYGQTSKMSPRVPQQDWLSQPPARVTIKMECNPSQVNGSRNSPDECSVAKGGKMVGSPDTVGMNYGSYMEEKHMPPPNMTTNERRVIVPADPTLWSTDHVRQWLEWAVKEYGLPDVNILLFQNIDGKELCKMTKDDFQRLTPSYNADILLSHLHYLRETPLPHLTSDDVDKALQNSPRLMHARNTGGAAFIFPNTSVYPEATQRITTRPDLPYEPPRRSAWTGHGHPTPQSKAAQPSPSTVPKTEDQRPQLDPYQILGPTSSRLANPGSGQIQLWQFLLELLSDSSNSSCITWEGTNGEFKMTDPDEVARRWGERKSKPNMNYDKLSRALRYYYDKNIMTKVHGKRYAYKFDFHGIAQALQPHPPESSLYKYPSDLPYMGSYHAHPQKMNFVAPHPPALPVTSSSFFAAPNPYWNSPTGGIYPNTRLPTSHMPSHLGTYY
The procedure, abridged:
as §1

Another assay concerns the target ELF1 (Homo sapiens, UniProt P32519 1-619). The procedure, abridged: as §1
For the next assay, the target named is SPI1 (Homo sapiens, UniProt P17947 1-270). The procedure, abridged:
as §1

The target of a further assay is SPIB (Homo sapiens, UniProt Q01892 1-262). The procedure, abridged:
as §1

A further assay concerns the target T4, FEV (Homo sapiens, UniProt Q99581 1-238).
T4 sequence: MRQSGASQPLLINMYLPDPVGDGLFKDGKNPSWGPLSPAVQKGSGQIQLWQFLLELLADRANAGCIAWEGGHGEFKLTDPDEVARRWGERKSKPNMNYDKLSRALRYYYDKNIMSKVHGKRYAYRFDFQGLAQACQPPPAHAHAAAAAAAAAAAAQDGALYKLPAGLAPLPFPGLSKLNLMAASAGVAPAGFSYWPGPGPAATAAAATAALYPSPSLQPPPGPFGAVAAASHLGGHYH
The procedure, abridged:
as §1

A further assay concerns the target ETV5 (Homo sapiens, UniProt P41161 1-510). The procedure, abridged: as §1
Another assay has as its target ELF4 (Homo sapiens, UniProt Q99607 1-663). The procedure, abridged: as §1
The target in the next assay is T5, ELK4 (Homo sapiens, UniProt P28324-2 1-405).
T5 sequence: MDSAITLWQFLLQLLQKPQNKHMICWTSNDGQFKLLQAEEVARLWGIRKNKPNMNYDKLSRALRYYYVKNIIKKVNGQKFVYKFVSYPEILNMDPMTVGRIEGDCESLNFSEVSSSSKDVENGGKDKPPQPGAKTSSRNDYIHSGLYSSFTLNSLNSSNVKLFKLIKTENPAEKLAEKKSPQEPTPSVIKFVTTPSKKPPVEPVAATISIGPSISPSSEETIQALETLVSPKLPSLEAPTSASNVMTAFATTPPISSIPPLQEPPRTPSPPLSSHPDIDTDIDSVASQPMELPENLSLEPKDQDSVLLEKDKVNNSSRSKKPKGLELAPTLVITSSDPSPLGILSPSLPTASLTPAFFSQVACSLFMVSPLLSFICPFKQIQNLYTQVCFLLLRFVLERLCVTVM
The procedure, abridged:
as §1

For the next assay, the target named is T6, ETV2 (Homo sapiens, UniProt O00321 1-342).
T6 sequence: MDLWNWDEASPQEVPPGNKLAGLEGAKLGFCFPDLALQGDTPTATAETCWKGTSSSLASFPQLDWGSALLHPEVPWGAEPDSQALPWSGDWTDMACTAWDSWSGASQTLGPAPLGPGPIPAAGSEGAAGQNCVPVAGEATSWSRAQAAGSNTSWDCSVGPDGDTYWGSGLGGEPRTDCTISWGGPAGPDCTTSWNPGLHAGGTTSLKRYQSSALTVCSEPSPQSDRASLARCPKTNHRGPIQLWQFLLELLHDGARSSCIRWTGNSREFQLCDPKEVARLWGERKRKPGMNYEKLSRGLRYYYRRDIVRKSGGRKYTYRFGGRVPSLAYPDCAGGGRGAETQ
The procedure, abridged: as §1

For the next assay, the target named is T7, ELF3 (Homo sapiens, UniProt P78545 1-371).
T7 sequence: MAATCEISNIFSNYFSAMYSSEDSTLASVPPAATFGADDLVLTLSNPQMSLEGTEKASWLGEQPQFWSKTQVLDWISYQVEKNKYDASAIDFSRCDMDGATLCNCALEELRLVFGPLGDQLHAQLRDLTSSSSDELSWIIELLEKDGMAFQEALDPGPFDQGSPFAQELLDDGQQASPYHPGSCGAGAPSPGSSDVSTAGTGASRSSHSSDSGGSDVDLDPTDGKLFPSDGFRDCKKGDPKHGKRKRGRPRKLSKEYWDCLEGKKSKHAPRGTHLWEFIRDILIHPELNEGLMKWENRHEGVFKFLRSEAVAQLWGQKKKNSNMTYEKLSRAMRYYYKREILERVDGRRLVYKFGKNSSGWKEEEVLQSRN
The procedure, abridged:
as §1

For the next assay, the target named is ETV1 (Homo sapiens, UniProt P50549 1-477). The procedure, abridged:
as §1

Another assay concerns the target T8, ERF (Homo sapiens, UniProt P50548 1-548).
T8 sequence: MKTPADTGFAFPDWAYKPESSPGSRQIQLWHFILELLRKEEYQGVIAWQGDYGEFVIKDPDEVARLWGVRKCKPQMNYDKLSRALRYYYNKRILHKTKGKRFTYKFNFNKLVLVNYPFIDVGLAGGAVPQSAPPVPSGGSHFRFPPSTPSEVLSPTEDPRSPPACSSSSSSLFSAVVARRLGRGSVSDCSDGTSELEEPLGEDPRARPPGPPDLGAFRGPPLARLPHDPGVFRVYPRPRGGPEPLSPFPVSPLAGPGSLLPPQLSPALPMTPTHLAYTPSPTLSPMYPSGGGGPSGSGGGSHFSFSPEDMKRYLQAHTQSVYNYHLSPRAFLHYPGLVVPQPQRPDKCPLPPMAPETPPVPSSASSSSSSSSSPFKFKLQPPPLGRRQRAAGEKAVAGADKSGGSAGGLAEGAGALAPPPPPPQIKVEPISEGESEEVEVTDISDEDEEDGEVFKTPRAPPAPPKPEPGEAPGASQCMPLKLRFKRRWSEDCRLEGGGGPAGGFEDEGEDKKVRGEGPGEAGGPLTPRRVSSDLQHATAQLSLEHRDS
The procedure, abridged: as §1

The next assay addresses T9, ETV3L (Homo sapiens, UniProt Q6ZN32 1-361).
T9 sequence: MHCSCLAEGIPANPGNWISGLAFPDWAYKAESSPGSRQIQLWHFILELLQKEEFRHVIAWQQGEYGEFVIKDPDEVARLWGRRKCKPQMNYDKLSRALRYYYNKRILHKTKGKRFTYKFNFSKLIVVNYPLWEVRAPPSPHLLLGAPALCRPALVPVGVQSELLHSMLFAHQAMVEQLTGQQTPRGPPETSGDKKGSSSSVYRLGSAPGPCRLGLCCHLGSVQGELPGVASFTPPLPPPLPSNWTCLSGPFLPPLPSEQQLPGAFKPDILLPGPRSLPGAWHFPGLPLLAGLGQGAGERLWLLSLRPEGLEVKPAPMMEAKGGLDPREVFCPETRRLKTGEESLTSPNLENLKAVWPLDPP
In outline: as §1

Another assay has as its target T10, ETS2 (Homo sapiens, UniProt P15036 1-469).
T10 sequence: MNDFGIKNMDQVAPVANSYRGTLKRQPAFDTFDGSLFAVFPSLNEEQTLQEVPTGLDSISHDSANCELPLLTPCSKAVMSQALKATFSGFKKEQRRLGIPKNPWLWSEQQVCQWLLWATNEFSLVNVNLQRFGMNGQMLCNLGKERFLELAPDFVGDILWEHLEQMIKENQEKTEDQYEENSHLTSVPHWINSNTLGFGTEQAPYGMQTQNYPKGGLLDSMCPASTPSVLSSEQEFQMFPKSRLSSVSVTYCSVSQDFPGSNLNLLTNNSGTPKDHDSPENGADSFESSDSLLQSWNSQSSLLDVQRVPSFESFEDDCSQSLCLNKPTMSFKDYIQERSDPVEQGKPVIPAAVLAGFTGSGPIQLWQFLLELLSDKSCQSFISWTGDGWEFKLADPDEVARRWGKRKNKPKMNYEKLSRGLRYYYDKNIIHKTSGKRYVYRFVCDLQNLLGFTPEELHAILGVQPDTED
The procedure, abridged:
as §1

For another assay, the target named is T11, ETV7 (Homo sapiens, UniProt Q9Y603 1-341).
T11 sequence: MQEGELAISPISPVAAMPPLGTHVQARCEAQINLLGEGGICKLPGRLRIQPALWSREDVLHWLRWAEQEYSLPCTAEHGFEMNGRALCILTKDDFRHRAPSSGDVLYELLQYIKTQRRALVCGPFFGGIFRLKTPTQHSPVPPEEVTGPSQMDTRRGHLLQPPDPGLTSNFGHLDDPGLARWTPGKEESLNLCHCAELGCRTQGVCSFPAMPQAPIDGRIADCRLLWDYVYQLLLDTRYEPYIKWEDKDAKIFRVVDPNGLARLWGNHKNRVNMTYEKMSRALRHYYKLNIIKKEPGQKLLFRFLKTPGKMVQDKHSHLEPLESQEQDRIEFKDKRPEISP
In outline: as §1

In the next assay the target is T12, ETV3 (Homo sapiens, UniProt P41162-2 1-143).
T12 sequence: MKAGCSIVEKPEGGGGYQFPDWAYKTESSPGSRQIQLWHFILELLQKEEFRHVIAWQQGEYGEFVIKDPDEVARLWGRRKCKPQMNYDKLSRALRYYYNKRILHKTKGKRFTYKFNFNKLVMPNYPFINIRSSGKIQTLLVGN
In outline: as §1

In the next assay the target is ETV6 (Homo sapiens, UniProt P41212 1-452). The procedure, abridged: as §1
ETV6, sequence (P41212 whole entry): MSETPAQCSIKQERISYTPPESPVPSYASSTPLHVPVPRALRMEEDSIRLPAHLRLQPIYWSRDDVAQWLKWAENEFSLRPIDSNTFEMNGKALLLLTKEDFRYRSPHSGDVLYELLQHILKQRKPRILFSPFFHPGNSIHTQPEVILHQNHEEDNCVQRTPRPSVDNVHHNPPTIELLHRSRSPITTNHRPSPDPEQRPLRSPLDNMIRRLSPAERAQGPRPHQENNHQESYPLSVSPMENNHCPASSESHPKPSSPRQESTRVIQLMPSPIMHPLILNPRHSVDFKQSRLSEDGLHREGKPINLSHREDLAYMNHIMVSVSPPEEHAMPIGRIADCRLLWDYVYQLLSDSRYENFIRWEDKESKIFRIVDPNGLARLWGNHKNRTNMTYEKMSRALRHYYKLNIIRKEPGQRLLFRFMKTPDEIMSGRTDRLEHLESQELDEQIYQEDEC

ELF4, sequence (Q99607 whole entry): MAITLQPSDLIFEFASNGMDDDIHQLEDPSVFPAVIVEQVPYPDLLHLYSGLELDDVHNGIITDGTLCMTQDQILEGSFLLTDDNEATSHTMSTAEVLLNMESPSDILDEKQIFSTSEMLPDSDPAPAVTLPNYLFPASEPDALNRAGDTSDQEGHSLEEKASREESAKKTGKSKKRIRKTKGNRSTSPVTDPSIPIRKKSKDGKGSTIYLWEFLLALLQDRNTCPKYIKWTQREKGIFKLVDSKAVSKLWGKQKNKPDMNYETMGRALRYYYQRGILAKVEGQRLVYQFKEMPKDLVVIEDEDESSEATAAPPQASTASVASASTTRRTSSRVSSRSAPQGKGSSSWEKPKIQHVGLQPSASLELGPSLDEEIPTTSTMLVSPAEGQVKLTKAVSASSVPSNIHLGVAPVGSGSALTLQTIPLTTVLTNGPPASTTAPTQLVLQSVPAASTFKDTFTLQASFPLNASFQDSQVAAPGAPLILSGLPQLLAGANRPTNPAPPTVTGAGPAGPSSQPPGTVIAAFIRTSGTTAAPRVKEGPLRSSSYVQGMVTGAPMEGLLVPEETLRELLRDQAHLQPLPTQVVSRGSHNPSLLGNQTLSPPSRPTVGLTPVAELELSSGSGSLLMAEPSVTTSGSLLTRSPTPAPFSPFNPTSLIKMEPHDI
ETV5, sequence (P41161 whole entry): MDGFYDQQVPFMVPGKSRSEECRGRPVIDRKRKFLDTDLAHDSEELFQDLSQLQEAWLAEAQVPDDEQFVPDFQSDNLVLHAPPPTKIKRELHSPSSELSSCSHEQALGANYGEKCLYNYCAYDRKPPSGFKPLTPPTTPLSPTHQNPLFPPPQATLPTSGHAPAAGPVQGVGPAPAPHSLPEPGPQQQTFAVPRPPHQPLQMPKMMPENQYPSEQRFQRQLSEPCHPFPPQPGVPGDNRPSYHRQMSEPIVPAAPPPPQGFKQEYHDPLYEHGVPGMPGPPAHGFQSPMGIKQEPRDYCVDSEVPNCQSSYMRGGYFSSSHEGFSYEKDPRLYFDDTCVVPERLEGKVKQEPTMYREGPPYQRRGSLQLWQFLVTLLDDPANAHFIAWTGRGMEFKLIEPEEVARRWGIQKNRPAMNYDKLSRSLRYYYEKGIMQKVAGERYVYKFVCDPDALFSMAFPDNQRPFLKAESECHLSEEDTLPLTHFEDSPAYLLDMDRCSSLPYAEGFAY
ELF1, sequence (P32519 whole entry): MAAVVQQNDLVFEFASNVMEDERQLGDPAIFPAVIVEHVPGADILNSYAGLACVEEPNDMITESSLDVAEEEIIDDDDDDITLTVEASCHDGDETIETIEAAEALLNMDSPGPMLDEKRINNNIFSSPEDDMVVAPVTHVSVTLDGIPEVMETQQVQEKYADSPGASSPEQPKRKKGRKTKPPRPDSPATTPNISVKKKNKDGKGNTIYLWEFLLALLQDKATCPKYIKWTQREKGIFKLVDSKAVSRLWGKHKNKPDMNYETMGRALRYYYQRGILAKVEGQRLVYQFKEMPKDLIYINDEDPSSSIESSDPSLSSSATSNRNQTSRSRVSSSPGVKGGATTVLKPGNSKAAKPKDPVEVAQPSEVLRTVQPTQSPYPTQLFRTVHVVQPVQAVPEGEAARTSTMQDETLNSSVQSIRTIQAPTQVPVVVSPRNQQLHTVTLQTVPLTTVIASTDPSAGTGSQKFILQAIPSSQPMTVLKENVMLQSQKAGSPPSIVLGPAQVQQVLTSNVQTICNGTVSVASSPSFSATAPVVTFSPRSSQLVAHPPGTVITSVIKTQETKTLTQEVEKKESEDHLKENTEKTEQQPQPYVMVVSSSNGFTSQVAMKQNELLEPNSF
ETV1, sequence (P50549 whole entry): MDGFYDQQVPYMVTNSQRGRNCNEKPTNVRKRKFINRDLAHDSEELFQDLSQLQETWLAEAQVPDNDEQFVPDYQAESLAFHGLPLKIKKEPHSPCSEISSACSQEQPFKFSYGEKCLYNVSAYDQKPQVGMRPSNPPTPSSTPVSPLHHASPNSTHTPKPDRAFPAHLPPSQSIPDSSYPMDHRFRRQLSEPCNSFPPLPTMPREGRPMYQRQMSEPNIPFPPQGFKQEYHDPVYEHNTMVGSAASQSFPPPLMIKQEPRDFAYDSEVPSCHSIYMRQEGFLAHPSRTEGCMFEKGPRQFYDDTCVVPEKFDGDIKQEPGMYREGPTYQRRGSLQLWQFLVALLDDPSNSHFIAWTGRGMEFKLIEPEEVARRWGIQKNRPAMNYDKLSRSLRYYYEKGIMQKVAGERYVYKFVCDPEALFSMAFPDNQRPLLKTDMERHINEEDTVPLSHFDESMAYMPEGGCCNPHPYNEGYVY
SPIB, sequence (Q01892 whole entry): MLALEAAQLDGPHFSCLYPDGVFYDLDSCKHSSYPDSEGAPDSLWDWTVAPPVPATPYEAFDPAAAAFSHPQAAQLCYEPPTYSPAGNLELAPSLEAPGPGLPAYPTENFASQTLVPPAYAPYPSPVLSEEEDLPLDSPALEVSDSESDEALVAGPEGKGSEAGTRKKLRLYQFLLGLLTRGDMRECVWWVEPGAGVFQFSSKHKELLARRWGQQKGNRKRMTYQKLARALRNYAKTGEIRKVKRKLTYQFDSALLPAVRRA

Turning to ATCAAA, the binding signal with ELK1 is 1.05 fold enrichment (6-mer frequency, TF over GST control); with GABPA, 1.13 fold enrichment (6-mer frequency, TF over GST control); in the assay with ERG, 1.11 fold enrichment (6-mer frequency, TF over GST control); with ELF1 it was 1.07 fold enrichment (6-mer frequency, TF over GST control); with SPI1 it was 1.06 fold enrichment (6-mer frequency, TF over GST control); with SPIB, 1.02 fold enrichment (6-mer frequency, TF over GST control). The binding signal was 1.03 fold enrichment (6-mer frequency, TF over GST control) with FEV; 1.06 fold enrichment (6-mer frequency, TF over GST control) with ETV5; 1.12 fold enrichment (6-mer frequency, TF over GST control) with ELF4; 1.1 fold enrichment (6-mer frequency, TF over GST control) in the assay with ELK4; 1.11 fold enrichment (6-mer frequency, TF over GST control) with ETV2; 1.04 fold enrichment (6-mer frequency, TF over GST control) in the assay with ELF3. For the same sequence, the binding signal was 1.15 fold enrichment (6-mer frequency, TF over GST control) with ETV1; 1.08 fold enrichment (6-mer frequency, TF over GST control) with ERF; 1.08 fold enrichment (6-mer frequency, TF over GST control) in the assay with ETV3L; 1.07 fold enrichment (6-mer frequency, TF over GST control) in the assay with ETS2; 1.1 fold enrichment (6-mer frequency, TF over GST control) in the assay with ETV7; 1.01 fold enrichment (6-mer frequency, TF over GST control) with ETV3. Also, in the assay with ETV6, the binding signal was 1.07 fold enrichment (6-mer frequency, TF over GST control).

The record behind these values is publication PMC7862700, “An all-to-all approach to the identification of sequence-specific readers for epigenetic DNA modifications on cytosine”.
